Key:
Assay in all cases: DAPPL (digital affinity profiling via proximity ligation, sequencing); 10 mM Tris-HCl pH 7.5, 50 mM NaCl, 1 mM DTT, 4% glycerol, room temperature, 30 min; GST-TFs on glutathione beads, 16-mer random dsDNA library, 0.1% formaldehyde crosslink after washing; high values mean tight binding
FEV = target: T1, FEV (Homo sapiens, UniProt Q99581 1-238); settings: protein: recombinant; tags: N-terminal GST; dsDNA, one strand shown
T1 sequence: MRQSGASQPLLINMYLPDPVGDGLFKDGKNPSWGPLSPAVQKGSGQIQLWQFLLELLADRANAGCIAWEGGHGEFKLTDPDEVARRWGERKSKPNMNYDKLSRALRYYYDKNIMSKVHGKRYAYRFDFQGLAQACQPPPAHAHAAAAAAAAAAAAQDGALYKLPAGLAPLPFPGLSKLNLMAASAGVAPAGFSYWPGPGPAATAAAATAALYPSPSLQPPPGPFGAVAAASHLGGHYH
Summary of the method: (§1)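 Human transcription factors fused to GST were expressed in yeast, captured on glutathione beads, given DNA barcodes and pooled with a GST-only negative control. Pools were incubated with 200 nmole of a 16-mer random double-stranded DNA library in Tris/NaCl/DTT/glycerol buffer at room temperature for 30 min. They were then washed, crosslinked with 0.1% formaldehyde, proximity-ligated (BsaI/T4 ligase, 1 h, 37 °C), PCR-amplified and sequenced on an Illumina NextSeq500. Binding signal is each 6-mer's read frequency for a factor divided by its frequency for the GST control.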

ETV5 = ETV5 (Homo sapiens, UniProt P41161 1-510); settings: protein: recombinant; tags: N-terminal GST; dsDNA, one strand shown
Summary of the method: as §1

HSF1 = HSF1 (Homo sapiens, UniProt Q00613 1-529); settings: protein: recombinant; tags: N-terminal GST; chain copies: 3; dsDNA, one strand shown
Summary of the method: as §1

SPIC = target: T2, SPIC (Homo sapiens, UniProt Q8N5J4 1-248); settings: protein: recombinant; tags: N-terminal GST; dsDNA, one strand shown
T2 sequence: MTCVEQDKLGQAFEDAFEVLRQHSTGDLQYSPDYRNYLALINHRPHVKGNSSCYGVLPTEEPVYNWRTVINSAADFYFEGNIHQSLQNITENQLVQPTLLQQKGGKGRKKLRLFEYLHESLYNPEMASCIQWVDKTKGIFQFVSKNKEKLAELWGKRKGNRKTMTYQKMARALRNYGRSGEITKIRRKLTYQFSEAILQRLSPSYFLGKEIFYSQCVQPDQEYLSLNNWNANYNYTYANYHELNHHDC
Summary of the method: as §1

ELF4 = ELF4 (Homo sapiens, UniProt Q99607 1-663); settings: protein: recombinant; tags: N-terminal GST; dsDNA, one strand shown
Summary of the method: as §1

ELK4 = target: T3, ELK4 (Homo sapiens, UniProt P28324-2 1-405); settings: protein: recombinant; tags: N-terminal GST; dsDNA, one strand shown
T3 sequence: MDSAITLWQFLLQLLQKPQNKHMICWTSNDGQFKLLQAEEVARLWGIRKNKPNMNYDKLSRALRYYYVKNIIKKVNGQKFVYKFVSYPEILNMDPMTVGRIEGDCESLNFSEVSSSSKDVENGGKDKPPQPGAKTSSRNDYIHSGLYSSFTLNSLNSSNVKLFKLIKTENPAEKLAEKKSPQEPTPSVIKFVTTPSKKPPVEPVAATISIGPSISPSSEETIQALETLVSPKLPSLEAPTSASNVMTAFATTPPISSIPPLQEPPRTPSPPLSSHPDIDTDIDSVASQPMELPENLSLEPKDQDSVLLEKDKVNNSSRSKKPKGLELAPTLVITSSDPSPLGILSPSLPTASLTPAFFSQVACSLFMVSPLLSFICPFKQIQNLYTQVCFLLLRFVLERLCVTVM
Summary of the method: as §1

ETV2 = target: T4, ETV2 (Homo sapiens, UniProt O00321 1-342); settings: protein: recombinant; tags: N-terminal GST; dsDNA, one strand shown
T4 sequence: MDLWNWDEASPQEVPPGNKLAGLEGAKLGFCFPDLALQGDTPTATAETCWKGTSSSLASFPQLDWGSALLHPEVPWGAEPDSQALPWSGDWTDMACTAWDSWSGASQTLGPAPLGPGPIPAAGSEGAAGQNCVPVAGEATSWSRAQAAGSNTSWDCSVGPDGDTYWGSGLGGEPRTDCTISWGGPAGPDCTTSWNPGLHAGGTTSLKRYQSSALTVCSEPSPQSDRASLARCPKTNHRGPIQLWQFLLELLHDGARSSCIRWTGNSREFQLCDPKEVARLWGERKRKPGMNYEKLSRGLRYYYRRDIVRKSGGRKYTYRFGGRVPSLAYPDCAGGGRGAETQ
Summary of the method: as §1

ELF3 = target: T5, ELF3 (Homo sapiens, UniProt P78545 1-371); settings: protein: recombinant; tags: N-terminal GST; dsDNA, one strand shown
T5 sequence: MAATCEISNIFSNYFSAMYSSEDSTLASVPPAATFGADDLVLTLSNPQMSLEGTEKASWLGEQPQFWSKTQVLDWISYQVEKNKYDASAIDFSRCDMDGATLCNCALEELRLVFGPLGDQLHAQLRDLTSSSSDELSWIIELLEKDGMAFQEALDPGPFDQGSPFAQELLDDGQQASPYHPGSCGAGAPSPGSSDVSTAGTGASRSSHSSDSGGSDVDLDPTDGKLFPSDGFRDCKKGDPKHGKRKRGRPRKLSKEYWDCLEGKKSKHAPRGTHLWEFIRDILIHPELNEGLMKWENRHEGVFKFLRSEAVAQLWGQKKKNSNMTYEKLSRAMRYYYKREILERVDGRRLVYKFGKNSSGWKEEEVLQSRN
Summary of the method: as §1

CRX = CRX (Homo sapiens, UniProt O43186 1-299); settings: protein: recombinant; tags: N-terminal GST; dsDNA, one strand shown
Summary of the method: as §1

ETV1 = ETV1 (Homo sapiens, UniProt P50549 1-477); settings: protein: recombinant; tags: N-terminal GST; dsDNA, one strand shown
Summary of the method: as §1

ERF = target: T6, ERF (Homo sapiens, UniProt P50548 1-548); settings: protein: recombinant; tags: N-terminal GST; dsDNA, one strand shown
T6 sequence: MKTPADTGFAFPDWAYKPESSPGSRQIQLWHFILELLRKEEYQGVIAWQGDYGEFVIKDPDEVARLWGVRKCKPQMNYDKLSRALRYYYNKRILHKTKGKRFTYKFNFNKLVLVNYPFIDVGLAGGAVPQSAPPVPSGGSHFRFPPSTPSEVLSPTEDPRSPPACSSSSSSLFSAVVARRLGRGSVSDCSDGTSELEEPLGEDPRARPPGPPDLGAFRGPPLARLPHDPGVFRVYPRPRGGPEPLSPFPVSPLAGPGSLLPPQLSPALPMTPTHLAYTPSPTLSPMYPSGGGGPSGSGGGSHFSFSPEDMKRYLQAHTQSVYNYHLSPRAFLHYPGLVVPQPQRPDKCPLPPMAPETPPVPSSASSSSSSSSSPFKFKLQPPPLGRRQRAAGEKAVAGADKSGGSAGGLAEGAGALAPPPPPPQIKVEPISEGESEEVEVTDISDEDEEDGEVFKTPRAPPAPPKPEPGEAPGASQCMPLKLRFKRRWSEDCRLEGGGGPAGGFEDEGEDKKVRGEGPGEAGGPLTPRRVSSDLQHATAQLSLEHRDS
Summary of the method: as §1

ETV3L = target: T7, ETV3L (Homo sapiens, UniProt Q6ZN32 1-361); settings: protein: recombinant; tags: N-terminal GST; dsDNA, one strand shown
T7 sequence: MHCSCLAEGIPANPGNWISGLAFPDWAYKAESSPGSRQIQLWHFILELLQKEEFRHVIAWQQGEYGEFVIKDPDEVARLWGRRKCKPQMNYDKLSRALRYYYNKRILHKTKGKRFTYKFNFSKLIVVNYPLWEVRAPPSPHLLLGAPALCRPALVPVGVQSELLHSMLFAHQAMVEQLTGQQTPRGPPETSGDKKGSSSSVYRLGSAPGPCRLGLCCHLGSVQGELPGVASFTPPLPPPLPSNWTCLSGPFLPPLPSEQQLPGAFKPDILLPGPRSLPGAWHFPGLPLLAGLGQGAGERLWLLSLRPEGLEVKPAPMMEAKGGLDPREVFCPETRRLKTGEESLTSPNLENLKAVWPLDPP
Summary of the method: as §1

ETS2 = target: T8, ETS2 (Homo sapiens, UniProt P15036 1-469); settings: protein: recombinant; tags: N-terminal GST; dsDNA, one strand shown
T8 sequence: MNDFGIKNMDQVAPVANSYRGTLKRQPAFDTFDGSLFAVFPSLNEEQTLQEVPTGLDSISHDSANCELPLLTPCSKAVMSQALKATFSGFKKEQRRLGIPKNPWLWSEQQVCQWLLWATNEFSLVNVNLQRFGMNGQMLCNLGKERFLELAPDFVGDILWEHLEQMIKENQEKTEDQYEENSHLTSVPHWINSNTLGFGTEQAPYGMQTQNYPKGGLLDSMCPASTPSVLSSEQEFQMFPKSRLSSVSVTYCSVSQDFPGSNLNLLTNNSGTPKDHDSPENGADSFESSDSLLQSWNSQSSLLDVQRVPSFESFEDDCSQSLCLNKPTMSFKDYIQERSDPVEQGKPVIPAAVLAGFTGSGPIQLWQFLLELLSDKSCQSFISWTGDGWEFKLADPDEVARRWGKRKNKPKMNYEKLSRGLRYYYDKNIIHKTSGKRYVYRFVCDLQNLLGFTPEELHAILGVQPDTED
Summary of the method: as §1

SPDEF = target: T9, SPDEF (Homo sapiens, UniProt O95238 1-335); settings: protein: recombinant; tags: N-terminal GST; dsDNA, one strand shown
T9 sequence: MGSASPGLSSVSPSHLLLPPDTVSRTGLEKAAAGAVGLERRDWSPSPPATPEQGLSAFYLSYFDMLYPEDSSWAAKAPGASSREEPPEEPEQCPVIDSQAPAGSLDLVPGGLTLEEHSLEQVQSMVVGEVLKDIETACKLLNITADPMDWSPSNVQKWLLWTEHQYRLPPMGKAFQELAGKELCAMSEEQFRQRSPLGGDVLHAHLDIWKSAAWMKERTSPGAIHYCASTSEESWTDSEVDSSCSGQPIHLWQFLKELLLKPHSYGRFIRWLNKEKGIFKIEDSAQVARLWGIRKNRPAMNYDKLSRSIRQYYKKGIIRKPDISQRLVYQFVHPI
Summary of the method: as §1

ETV7 = target: T10, ETV7 (Homo sapiens, UniProt Q9Y603 1-341); settings: protein: recombinant; tags: N-terminal GST; dsDNA, one strand shown
T10 sequence: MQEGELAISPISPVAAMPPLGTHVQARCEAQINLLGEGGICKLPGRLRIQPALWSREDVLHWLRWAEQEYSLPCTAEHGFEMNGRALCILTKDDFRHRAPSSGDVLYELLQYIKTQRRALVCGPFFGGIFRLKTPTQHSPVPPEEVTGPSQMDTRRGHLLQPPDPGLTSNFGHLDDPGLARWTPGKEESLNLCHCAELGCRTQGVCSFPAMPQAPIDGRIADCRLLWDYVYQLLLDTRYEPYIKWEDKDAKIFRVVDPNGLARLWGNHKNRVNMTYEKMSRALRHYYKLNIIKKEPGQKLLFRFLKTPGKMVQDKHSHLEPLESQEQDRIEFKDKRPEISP
Summary of the method: as §1

ELF5 = target: T11, ELF5 (Homo sapiens, UniProt Q9UKW6-2 1-255); settings: protein: recombinant; tags: N-terminal GST; dsDNA, one strand shown
T11 sequence: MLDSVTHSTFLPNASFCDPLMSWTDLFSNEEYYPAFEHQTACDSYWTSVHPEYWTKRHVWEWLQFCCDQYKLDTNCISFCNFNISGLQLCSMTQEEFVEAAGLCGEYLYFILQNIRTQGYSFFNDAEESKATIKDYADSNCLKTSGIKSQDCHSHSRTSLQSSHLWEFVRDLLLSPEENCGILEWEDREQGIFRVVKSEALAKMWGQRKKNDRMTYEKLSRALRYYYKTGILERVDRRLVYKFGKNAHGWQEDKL
Summary of the method: as §1

ETV3 = target: T12, ETV3 (Homo sapiens, UniProt P41162-2 1-143); settings: protein: recombinant; tags: N-terminal GST; dsDNA, one strand shown
T12 sequence: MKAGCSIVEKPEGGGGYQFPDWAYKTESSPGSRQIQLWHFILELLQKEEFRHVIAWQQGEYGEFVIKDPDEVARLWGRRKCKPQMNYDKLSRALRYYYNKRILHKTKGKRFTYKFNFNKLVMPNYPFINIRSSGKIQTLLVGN
Summary of the method: as §1

ETV6 = ETV6 (Homo sapiens, UniProt P41212 1-452); settings: protein: recombinant; tags: N-terminal GST; dsDNA, one strand shown
Summary of the method: as §1

Sequence of ELF4 (Q99607 whole entry): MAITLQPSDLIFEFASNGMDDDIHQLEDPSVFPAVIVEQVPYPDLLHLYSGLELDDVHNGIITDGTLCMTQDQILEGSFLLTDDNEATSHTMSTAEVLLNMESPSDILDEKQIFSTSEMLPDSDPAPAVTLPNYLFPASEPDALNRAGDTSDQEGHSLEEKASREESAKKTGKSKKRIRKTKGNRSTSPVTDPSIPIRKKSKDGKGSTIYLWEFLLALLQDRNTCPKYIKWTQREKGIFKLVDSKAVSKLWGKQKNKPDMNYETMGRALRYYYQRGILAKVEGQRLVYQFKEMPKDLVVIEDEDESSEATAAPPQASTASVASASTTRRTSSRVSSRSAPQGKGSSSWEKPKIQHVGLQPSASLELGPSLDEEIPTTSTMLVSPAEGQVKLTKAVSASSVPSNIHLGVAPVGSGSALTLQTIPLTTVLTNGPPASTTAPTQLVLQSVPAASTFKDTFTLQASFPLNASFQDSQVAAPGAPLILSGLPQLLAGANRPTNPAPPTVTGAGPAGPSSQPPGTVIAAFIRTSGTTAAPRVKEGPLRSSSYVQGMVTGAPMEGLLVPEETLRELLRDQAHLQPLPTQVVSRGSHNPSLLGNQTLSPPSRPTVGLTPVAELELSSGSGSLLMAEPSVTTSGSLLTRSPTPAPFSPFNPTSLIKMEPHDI
Sequence of ETV1 (P50549 whole entry): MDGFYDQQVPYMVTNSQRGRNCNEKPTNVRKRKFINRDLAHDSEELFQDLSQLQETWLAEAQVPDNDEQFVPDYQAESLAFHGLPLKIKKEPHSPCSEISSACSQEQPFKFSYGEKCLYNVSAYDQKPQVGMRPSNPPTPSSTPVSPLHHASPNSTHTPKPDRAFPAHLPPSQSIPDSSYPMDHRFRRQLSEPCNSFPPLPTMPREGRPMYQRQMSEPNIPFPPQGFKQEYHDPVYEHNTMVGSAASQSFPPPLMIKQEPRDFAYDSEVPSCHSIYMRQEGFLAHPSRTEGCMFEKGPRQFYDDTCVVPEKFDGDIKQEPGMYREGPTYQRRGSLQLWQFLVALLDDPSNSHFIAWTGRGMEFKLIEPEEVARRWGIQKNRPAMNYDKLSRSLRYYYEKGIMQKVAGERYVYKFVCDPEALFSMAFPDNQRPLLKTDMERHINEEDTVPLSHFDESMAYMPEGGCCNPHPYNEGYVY
Sequence of CRX (O43186 whole entry): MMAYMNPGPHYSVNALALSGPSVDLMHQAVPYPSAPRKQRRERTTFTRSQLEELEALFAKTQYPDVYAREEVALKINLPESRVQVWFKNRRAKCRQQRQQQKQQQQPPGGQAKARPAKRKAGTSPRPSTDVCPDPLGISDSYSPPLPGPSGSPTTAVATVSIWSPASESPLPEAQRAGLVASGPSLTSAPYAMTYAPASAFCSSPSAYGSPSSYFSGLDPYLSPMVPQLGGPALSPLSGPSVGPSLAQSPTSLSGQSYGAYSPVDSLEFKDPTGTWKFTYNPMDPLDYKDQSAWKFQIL
Sequence of HSF1 (Q00613 whole entry): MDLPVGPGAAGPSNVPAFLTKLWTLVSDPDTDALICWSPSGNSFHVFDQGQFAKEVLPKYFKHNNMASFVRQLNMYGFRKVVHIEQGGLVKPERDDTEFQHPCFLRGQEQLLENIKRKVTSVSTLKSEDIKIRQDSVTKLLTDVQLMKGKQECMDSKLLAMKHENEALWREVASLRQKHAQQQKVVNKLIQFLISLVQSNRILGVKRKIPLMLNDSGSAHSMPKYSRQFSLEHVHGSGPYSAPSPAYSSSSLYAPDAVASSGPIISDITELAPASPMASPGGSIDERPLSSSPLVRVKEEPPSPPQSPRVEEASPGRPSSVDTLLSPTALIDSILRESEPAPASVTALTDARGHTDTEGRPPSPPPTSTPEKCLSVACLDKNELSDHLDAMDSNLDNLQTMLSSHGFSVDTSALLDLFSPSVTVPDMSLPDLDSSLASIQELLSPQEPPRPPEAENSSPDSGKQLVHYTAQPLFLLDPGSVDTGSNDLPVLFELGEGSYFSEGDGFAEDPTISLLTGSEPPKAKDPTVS
Sequence of ETV6 (P41212 whole entry): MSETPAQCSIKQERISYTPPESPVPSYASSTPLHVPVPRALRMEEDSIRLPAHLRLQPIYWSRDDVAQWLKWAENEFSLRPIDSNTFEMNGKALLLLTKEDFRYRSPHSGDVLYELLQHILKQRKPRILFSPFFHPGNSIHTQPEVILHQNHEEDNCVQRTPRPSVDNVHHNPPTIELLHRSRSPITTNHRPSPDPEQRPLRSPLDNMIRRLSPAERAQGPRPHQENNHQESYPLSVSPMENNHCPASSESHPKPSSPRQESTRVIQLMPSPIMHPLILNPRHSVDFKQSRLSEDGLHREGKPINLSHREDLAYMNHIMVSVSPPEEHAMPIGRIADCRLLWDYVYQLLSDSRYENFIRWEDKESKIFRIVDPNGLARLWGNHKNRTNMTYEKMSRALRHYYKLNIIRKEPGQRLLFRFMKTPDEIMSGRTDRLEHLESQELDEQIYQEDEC
Sequence of ETV5 (P41161 whole entry): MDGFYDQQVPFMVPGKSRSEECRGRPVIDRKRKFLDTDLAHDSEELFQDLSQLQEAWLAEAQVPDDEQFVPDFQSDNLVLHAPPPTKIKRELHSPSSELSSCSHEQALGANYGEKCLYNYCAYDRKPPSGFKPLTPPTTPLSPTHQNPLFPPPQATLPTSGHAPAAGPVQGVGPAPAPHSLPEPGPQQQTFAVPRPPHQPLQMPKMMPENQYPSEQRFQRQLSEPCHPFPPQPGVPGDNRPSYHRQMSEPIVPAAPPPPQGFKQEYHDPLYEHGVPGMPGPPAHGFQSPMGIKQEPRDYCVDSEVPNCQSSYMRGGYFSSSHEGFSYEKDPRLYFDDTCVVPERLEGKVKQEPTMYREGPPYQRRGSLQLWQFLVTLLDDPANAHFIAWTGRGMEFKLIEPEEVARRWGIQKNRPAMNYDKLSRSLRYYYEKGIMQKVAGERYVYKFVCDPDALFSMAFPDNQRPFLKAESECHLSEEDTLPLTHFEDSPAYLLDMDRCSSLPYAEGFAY

**Q.** Which binding signal (FEV) does the source give for GGCCTT here?
**A.** 1.14 fold enrichment (6-mer frequency, TF over GST control)

**Q.** And the binding signal (ETV5)?
**A.** 1.16 fold enrichment (6-mer frequency, TF over GST control)

**Q.** What about the binding signal (HSF1) of the same sequence?
**A.** 1.05 fold enrichment (6-mer frequency, TF over GST control)

**Q.** And the binding signal (SPIC)?
**A.** 1.16 fold enrichment (6-mer frequency, TF over GST control)

**Q.** And the binding signal (ELF4)?
**A.** 1.25 fold enrichment (6-mer frequency, TF over GST control)

**Q.** And the binding signal (ELK4)?
**A.** 1.09 fold enrichment (6-mer frequency, TF over GST control)

**Q.** What about the binding signal (ETV2) of the same sequence?
**A.** 1.07 fold enrichment (6-mer frequency, TF over GST control)

**Q.** And the binding signal (ELF3)?
**A.** 1.15 fold enrichment (6-mer frequency, TF over GST control)

**Q.** What about the binding signal (CRX) of the same sequence?
**A.** 1.02 fold enrichment (6-mer frequency, TF over GST control)

**Q.** And the binding signal (ETV1)?
**A.** 1.1 fold enrichment (6-mer frequency, TF over GST control)

**Q.** And the binding signal (ERF)?
**A.** 1.12 fold enrichment (6-mer frequency, TF over GST control)

**Q.** And the binding signal (ETV3L)?
**A.** 1.05 fold enrichment (6-mer frequency, TF over GST control)

**Q.** And the binding signal (ETS2)?
**A.** 1.09 fold enrichment (6-mer frequency, TF over GST control)

**Q.** And the binding signal (SPDEF)?
**A.** 1.06 fold enrichment (6-mer frequency, TF over GST control)

**Q.** And the binding signal (ETV7)?
**A.** 1.34 fold enrichment (6-mer frequency, TF over GST control)

**Q.** And the binding signal (ELF5)?
**A.** 1.06 fold enrichment (6-mer frequency, TF over GST control)

**Q.** What about the binding signal (ETV3) of the same sequence?
**A.** 1.11 fold enrichment (6-mer frequency, TF over GST control)

**Q.** And the binding signal (ETV6)?
**A.** 1.04 fold enrichment (6-mer frequency, TF over GST control)
